MITF TRPM1 inh: reduces MITF-dependent TRPM1 promoter luciferase signal. SK-MEL-5 TRPM1 promoter luciferase, 24 h. inhibition, % at 12.5 µM. actives 0.83% (n = 330,000). AID 488899;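 active = mean inhibition across replicates of 60% or more, whatever share of single replicates reaches that level; inconclusive = some that reach 60%, reason not given; inactive = mean inhibition across replicates below 60%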
EWS-Fli inh: inhibitors of EWS/Fli oncoprotein transcriptional activity | A673 NR0B1-luciferase reporter, viability-normalised | inhibition, % at 12.6 µM | actives 0.67% (n = 350,000) | AID 651661;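 active = mean inhibition of at least 50% after viability correction, with every replicate also passing that limit; inconclusive = mean reaches 50% but only one of two replicates passes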;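 note: firefly luciferase signal divided by Alamar Blue viability fluorescence both relative to DMSO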
MITF act: MITF TRPM1 promoter activation in melanoma cells. activation, % at 12.5 µM. actives 0.75% (n = 300,000). SK-MEL-5 TRPM1-promoter luciferase, 24 h; % of positive control, neutral wells = 0. AID 588334;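 active = mean activation of at least 80% with every replicate also reaching 80%; inconclusive = mean reaches 80% but some replicate falls short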;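 note: 0% = neutral control wells and 100% = parthenolide positive control wells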
Wnt bcat act: activators of Wnt/beta-catenin signaling; Wnt/beta-catenin reporter cell assay, activator, plate reader; activation, % at 9.35 µM; actives 1.2% (n = 300,000); in the data active = activation above about 30%, passing the limit was not always enough; inconclusive = no clear call, values can overlap the other calls;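 note: 0% = neutral control wells and 100% = positive control wells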
PAX8 reporter: lowers PAX8-driven luciferase in RMG-I cells | inhibition, % at 12.6 µM | actives 1.2% (n = 360,000) | RMG-I TPO-luciferase reporter, SteadyGlo, 24 h;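 active = mean replicate inhibition at least 60% with every replicate also reaching 60%; inconclusive = only one of the two criteria is met; inactive = mean below 60% and not all replicates reaching 60%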;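 note: luciferase light reporting Pax8 driven TPO promoter activity; plate controls were median of neutral control wells for no effect and mitoxantrone controls for full effect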
esBAF inh: SWI/SNF esBAF complex inhibition; mouse ES cells, Bmi1-luciferase knock-in reporter, 24 h; 100% = twice the neutral-well signal; actives 2% (n = 350,000); reporter increase, % at 12.5 µM; AID 602393; in the data active = activation above about 40%; inconclusive = no clear call, values can overlap the other calls;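 note: 0% = median of the plate's neutral control wells and 100% = double that signal; a rise in the Bmi1 reporter signal indicates esBAF inhibition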
Starred values were filed as active, the others as inactive; ? = inconclusive; nt = no result given. Hits are enriched below; roughly 4% of the tested compounds scored in any of these assays.

SMILES | MITF TRPM1 inh | EWS-Fli inh | MITF act | Wnt bcat act | PAX8 reporter | esBAF inh
Cc1ccccc1NC(=S)N(Cc1ccccn1)Cc1ccccc1Cl | 5.8 | 10.6 | -3.8 | -0.2 | -4.3 | nt
Clc1cc(Cl)cc(Nc2ncnc(-n3cccc3)n2)c1 | -6.8 | -10.9 | nt | 0.8 | -15.9 | nt
O=c1c2cc(-c3ccccc3)sc2ncn1-n1cccc1 | -95.5 | nt | 84.9* | 26.6 | -144.8 | 71.8*
Cc1ccc(-c2ccc(C(=O)Nc3cccc(F)c3)o2)c2ccccc12 | -21.8 | -18.2 | 24.0 | -0.2 | 0.1 | 11.6
O=[N+]([O-])c1ccc(C=NNc2ccccc2)cc1 | -68.4 | -65.0 | 69.7 | 14.5 | -38.9 | 44.2*
CNc1nc(Cl)nc(Nc2ccccc2)n1 | -6.7 | -48.1 | 8.4 | 8.2 | -52.7 | nt
C[C@H](CO)N1C[C@H](C)[C@@H](CN(C)Cc2ccccc2)OCCCC[C@H](C)Oc2ccc(NC(=O)Nc3ccc4c(c3)OCO4)cc2C1=O | nt | 63.7* | nt | nt | -15.3 | 6.6
O=C(Nc1ccc(F)cc1)c1ccccc1NC(=O)C1CCCCC1C(=O)O (stereo not drawn) | -0.1 | -1.3 | nt | 4.7 | -43.3 | 8.8
CN(C)CCCN(C(=O)CCc1ccccc1)c1nc2ccc(F)cc2s1 | -0.4 | nt | 1.2 | nt | 1.8 | nt
O=C(Nc1nc(-c2nc3ccccc3s2)cs1)C1CC1 | nt | -143.9 | nt | 48.7* | -192.9 | 29.8
C[C@@H]1CN([C@@H](C)CO)C(=O)c2cc(NC(=O)NC3CCCCC3)ccc2O[C@@H](C)CCCCO[C@H]1CN(C)S(=O)(=O)c1cccs1 | nt | 13.9 | nt | nt | 6.0 | -1.5
COc1ccc(NC(=O)CSc2nccn2Cc2ccco2)cc1 | -58.8 | -51.7 | 57.1 | 36.4* | -75.9 | 36.1
COc1ccccc1OCc1cc(C(=O)N2CC3C[C@@H]4CC2C[C@H](C3)C4)no1 | -85.0 | -86.9 | 88.9* | 23.2 | -71.4 | 63.3*
C[C@@H]1CN([C@H](C)CO)S(=O)(=O)c2ccc(/C=C/c3ccccc3)cc2O[C@H]1CN(C)C | nt | 12.8 | nt | nt | nt | -4.9
O=C1CCCC2=C1C(c1ccco1)Nc1ccc(C(=O)c3ccccc3)cc1N2 (stereo not drawn) | 9.4 | nt | -8.3 | nt | nt | 3.4
CCCN(CCC)CCCNC(=O)c1ccc2c(Cl)c3c(nc2c1)CCC3 | -13.7 | -0.3 | nt | 2.7 | -19.7 | 9.6
Cc1ccc(C(=O)Nc2sc3c(c2C(=O)O)CCC(C)C3)o1 (stereo not drawn) | -35.8 | -97.1 | 37.1 | 10.9 | 21.4 | 48.6*
COCC(=O)N1C[C@H](C)[C@H](OC)CN(C)C(=O)c2ccc(NC(=O)Nc3cccc(F)c3)cc2OC[C@@H]1C | nt | 56.4* | nt | nt | nt | 0.6
COc1ccc(S(=O)(=O)Nc2ccc3c(c2)CC(=O)N([C@H](C)CO)C[C@H](C)[C@@H](CN(C)Cc2ccc(Oc4ccccc4)cc2)O3)cc1 | nt | 27.7 | nt | nt | 68.0* | -2.9
O=C(CC1CCCC1)Nc1ccc(Br)cc1 | -82.2 | -126.0 | ? | 18.1 | -137.4 | 66.9*
COc1ccccc1OCc1cc(-c2ccccc2)no1 | -93.7 | -156.7 | 95.4* | nt | -193.5 | nt
CC(=O)NC(C)c1cc(Cl)c2cccnc2c1O (stereo not drawn) | 10.2 | 21.1 | -4.5 | 18.8 | 25.2 | -54.0
COc1cccc(NC(=O)N2CC[C@@H]3[C@@H](CO)N(C)c4ccc(-c5ccccc5)cc4[C@@H]32)c1 | nt | 7.1 | nt | nt | -23.8 | -4.4
O=C(Nc1ccc(Cl)c(Cl)c1)OCc1cccnc1 | -82.6 | nt | 85.9* | 17.9 | -104.0 | 53.3*
Cn1cc([N+](=O)[O-])c(C(=O)Nc2ccc(C(=O)N3CCCCC3)cc2)n1 | 9.3 | -19.2 | -8.1 | -1.1 | 31.0 | nt
SMILES | MITF TRPM1 inh | EWS-Fli inh | MITF act | Wnt bcat act | PAX8 reporter | esBAF inh
COc1ccccc1C#Cc1ccc([C@H]2[C@@H](C#N)N(C(=O)C3CCC3)[C@H]2CO)cc1 | nt | -17.0 | nt | nt | 64.2* | 36.2
O=C(c1ccccc1)N1CC2(C1)[C@@H](c1ccccc1)[C@H](CO)N2CC1CC1 | nt | 1.0 | nt | nt | -1.2 | nt
CN1C(=O)c2cc(NC(=O)C3CCC3)ccc2OC[C@H]2O[C@H](CC(=O)NCCc3ccncc3)CC[C@H]21 | nt | 6.3 | nt | nt | 1.0 | nt
C[C@H]1CN([C@@H](C)CO)S(=O)(=O)c2ccc(C3=CCCCC3)cc2O[C@H]1CN(C)C(=O)C1CCOCC1 | nt | -2.9 | nt | nt | -10.6 | 0.6
CCOc1ccc(/C=N/NC(=O)c2ccoc2C)cc1OC | -34.2 | -63.2 | 35.4 | 19.6 | -126.4 | 48.5*
COC(=O)c1ccc(NC(=O)CCc2c(C)nc3ncnn3c2C)cc1 | 8.5 | nt | -6.9 | -1.0 | 3.0 | -1.5
CCc1sc(C(=O)N2CCc3ccccc32)cc1C | -58.7 | -112.2 | 63.6 | 39.2* | -107.7 | nt
C[C@@H]1CN([C@@H](C)CO)C(=O)c2cc(NC(=O)CCCCCC(=O)Nc3ccccc3N)ccc2O[C@@H]1CN(C)C(=O)Nc1ccc(C(F)(F)F)cc1 | nt | 5.3 | nt | nt | nt | 6.8
S=C(NN=C(c1ccccc1)c1ccccn1)N(Cc1ccccn1)Cc1ccccn1 | 82.8* | 6.5 | -80.8 | -23.8 | nt | nt
Cc1c(C(=O)NCC(C)C)sc2nc(-c3ccc(F)cc3)cn12 | nt | -82.5 | nt | 8.5 | -172.2 | 50.4*
O=C(Nc1ccccc1)N1CCCCN2[C@@H](CO)[C@@H](c3ccc(-c4ccccc4)cc3)[C@@H]2C1 | nt | 64.9* | nt | nt | -4.8 | nt
CC(C)[C@H](CO)Nc1nc(NCc2ccc(S(N)(=O)=O)cc2)c2ncn(C(C)C)c2n1 | 18.7 | 12.2 | -19.9 | -2.1 | 68.7* | -0.7
COc1ccc(OC)c(CCNC(=O)Cn2nc(C)c3c(C)n(-c4ccc(C)cc4)nc3c2=O)c1 | 47.0 | 16.1 | -46.4 | -6.4 | 70.7* | -2.3
C[C@H]1CN([C@@H](C)CO)C(=O)c2cc(C#CCc3ccccc3)cnc2O[C@H]1CN(C)Cc1ccc(C(=O)O)cc1 | nt | -4.2 | nt | nt | -8.2 | -11.0
COc1ccc(CNC(=O)N2[C@H]3CC[C@@H]2C=C(c2ccc(F)cc2OCc2ccccc2)C3)cc1OC | nt | -34.9 | nt | -2.7 | 26.4 | -1.1
O=C(Nc1ccc(N2CCCC2)c(Cl)c1)c1ccc([N+](=O)[O-])o1 | 72.7* | -3.0 | -70.8 | -1.5 | 47.1 | nt
COc1ccc(-c2cc(=O)c3cc(OC)ccc3o2)cc1 | 22.8 | 52.2* | -19.7 | 8.2 | nt | -55.3
CCCCP(=O)(CCCC)CCP(=O)(c1ccccc1)c1ccccc1 | 11.1 | -9.1 | -9.9 | -1.9 | -10.8 | nt
O=C(/C=C/c1ccccc1)Nc1cccc(C(=O)O)c1 | 99.1* | 86.1* | -98.3 | -4.3 | 96.1* | nt
COc1c(Cl)cccc1-c1cn2ccc(C)cc2n1 | -64.7 | -91.0 | 69.2 | 57.2* | -129.6 | nt
CCC(=O)N(C)C[C@@H]1Oc2cc(C3=CCCCC3)ccc2S(=O)(=O)N([C@@H](C)CO)C[C@H]1C | nt | 10.3 | nt | nt | nt | nt
Oc1c(C(Nc2cccc(C(F)(F)F)c2)c2ccncc2)ccc2cccnc12 (stereo not drawn) | 64.7* | 15.4 | -64.8 | 52.7* | 48.4 | nt
CCOC(=O)N1CCN(C(=O)c2cc(COc3cccc(C(C)=O)c3)on2)CC1 | -9.5 | nt | 10.1 | 9.7 | -61.4 | 42.2*
O=S1(=O)N=C(N2CCN(Cc3ccccc3)CC2)c2ccccc21 | 7.9 | nt | -6.0 | nt | nt | -1.1
Oc1ccc(Br)cc1/C=N/N1CCN(Cc2ccccc2)CC1 | -30.3 | nt | 26.8 | nt | nt | 20.3
Clc1ccc(-c2nnc(CCc3ccccc3)o2)c(Cl)c1 | -83.9 | -103.0 | ? | 19.5 | nt | 59.8*
O=C(C[C@@H]1C[C@H]2c3cc(NS(=O)(=O)c4ccc(F)cc4)ccc3O[C@H]2[C@H](CO)O1)NCc1ccccc1 | nt | -2.1 | nt | nt | 47.6 | -15.0
C[C@H](CO)N1C[C@H](C)[C@@H](CN(C)Cc2cncnc2)Oc2ncc(-c3cccc(C#N)c3)cc2C1=O | nt | -3.6 | nt | nt | nt | -4.3
